For some assays here: Entries with a potency or affinity are not part of this list. Calls of active or inactive are those of the source. Unless noted, no rule for the calls is given here.
Assays:
[1] = antimalarial activity against Dd2 strain (AID 2302;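 active = growth inhibition above 50% at the single 2 µM test dose, taken to imply half-maximal potency below 2 µM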;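 also: 0% = DMSO untreated growth and 100% = chloroquine plus artemisinin killed control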); details: P. falciparum Dd2 in RBCs, LDH growth readout, 72 h; at 2 µM; stronger effect = higher value
[2] = human hepatoma cell viability loss – ATP luminescence, cytotoxicity control for P. falciparum antimalarial project, primary screen (AID 2303;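 active = inhibition above 50%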;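 also: 0% = DMSO wells and 100% = digitonin-killed cells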); details: HepG2 viability, 24-48 h, at 10 µM, stronger effect = higher value
[3] = molecular target: L-lactate dehydrogenase (Plasmodium falciparum (isolate CDC / Honduras)) (UniProt Q27743); experiment: PfLDH activity inhibition – cell lysate, 3D7 strain, counter-screen for P. falciparum growth inhibition project (AID 2304);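 also: 0% = vehicle and 100% = reference inhibitor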; details: P. falciparum 3D7 crude extract, LDH APAD/NBT absorbance; at 2 µM; stronger effect = higher value
[4] = inhibition of 3D7 malaria parasite growth – strain 3D7 (AID 2306);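 also: 0% = DMSO wells and 100% = chloroquine plus artemisinin control wells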; details: P. falciparum 3D7 erythrocytic growth, LDH absorbance, 72 h; at 2 µM; stronger effect = higher value
[5] = molecular target: Calcium-dependent protein kinase 1 (Plasmodium falciparum (isolate 3D7)) (UniProt P62344); experiment: PfCDPK1 kinase inhibitors, biochemical, TCAMS library (AID 1159585; cut-off not given, nearly all actives have IC50 up to about 0.98 µM;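 also: inhibitors leave more ATP so luminescence rises with inhibition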); details: recombinant PfCDPK1, Kinase-Glo ATP depletion luminescence
[6] = molecular target: Plasmodium falciparum protein kinase 6 (PK6, PF3D7_1337100) (UniProt Q8IDW1); experiment: PfPK6 kinase inhibitors, biochemical, TCAMS library (AID 1159586); details: recombinant PfPK6, Kinase-Glo ATP depletion luminescence
[7] = molecular target: Protein kinase 7 (PK7), Plasmodium falciparum 3D7 (PF3D7_0213400) (UniProt Q7YTF7); experiment: inhibition of Plasmodium PK7 catalytic activity – biochemical, TCAMS antimalarial set, Kinase-Glo luminescence (AID 1159587); details: recombinant PfPK7, Kinase-Glo ATP depletion luminescence
[8] = molecular target: Calcium-dependent protein kinase 4 (Plasmodium falciparum (isolate 3D7)) (UniProt Q8IBS5); experiment: PfCDPK4 kinase inhibitors, biochemical, TCAMS library (AID 1159588; cut-off not given, nearly all actives have IC50 up to about 0.91 µM); details: recombinant PfCDPK4, Kinase-Glo ATP depletion luminescence
Calcium-dependent protein kinase 4 (Plasmodium falciparum (isolate 3D7)), sequence (Q8IBS5 whole entry, looked up): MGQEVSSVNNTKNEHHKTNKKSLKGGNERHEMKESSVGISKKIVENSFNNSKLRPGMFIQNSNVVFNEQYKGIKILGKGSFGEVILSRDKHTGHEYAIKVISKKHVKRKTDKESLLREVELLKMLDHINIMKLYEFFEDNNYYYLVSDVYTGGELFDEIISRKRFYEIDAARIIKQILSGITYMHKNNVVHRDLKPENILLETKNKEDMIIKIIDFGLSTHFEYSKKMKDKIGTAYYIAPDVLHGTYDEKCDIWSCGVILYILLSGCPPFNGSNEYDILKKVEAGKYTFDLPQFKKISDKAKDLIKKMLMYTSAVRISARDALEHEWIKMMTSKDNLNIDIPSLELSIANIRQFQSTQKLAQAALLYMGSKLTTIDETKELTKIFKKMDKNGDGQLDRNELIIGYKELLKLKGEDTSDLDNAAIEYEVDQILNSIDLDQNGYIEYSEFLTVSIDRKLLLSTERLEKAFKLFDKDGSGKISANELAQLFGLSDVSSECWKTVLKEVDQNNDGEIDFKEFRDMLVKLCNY

L-lactate dehydrogenase (Plasmodium falciparum (isolate CDC / Honduras)), sequence (Q27743 whole entry, looked up): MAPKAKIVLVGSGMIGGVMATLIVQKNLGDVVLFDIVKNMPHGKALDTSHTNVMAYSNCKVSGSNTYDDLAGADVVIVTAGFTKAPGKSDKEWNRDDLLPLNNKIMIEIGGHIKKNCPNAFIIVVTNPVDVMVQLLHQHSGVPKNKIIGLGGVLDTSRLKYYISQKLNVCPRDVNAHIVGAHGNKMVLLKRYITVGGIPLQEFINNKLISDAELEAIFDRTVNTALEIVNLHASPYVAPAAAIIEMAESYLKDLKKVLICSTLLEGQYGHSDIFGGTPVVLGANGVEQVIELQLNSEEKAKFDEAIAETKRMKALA
Plasmodium falciparum protein kinase 6 (PK6, PF3D7_1337100), sequence (Q8IDW1 1-305): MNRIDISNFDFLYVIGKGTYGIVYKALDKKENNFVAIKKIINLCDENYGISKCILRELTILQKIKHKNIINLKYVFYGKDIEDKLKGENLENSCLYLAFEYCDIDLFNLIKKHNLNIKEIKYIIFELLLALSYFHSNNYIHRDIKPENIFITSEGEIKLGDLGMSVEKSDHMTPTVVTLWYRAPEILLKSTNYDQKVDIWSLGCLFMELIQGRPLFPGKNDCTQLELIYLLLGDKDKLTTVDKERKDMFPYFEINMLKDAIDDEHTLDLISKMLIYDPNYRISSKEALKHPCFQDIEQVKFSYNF
Calcium-dependent protein kinase 1 (Plasmodium falciparum (isolate 3D7)), sequence (P62344 whole entry, looked up): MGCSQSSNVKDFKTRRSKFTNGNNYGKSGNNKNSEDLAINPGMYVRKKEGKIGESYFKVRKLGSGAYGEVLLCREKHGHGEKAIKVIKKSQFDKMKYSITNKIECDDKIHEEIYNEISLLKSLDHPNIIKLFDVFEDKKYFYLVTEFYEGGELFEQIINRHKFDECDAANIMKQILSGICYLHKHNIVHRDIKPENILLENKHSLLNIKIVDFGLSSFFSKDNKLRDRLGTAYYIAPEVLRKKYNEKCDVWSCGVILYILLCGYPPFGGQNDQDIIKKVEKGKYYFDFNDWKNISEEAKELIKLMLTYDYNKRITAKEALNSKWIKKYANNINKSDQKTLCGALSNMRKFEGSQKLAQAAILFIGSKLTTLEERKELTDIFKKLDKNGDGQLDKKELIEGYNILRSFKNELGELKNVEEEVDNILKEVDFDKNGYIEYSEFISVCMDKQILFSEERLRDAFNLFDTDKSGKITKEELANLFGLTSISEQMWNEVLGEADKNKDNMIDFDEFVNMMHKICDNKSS
Protein kinase 7 (PK7), Plasmodium falciparum 3D7 (PF3D7_0213400), sequence (Q7YTF7 1-343): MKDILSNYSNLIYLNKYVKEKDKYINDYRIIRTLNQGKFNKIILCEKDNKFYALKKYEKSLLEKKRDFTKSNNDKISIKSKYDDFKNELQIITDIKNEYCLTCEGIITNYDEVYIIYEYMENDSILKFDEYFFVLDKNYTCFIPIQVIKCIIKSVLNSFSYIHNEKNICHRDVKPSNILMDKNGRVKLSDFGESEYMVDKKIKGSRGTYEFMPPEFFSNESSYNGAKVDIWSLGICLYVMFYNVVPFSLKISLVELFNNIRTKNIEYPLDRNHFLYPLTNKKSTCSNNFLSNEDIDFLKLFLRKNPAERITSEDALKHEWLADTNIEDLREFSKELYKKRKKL

Cc1cc(-c2cccc(CNC3CCCC3)c2)ccc1S(=O)(=O)NCCN1CCCC1
active: growth inhibition [4] 81%
inactive: growth inhibition [1] 7% | inhibition [2] 38% | inhibition [3] 2% | outcome [5] | outcome [6] | outcome [7] | outcome [8]

COc1cc(-c2[nH]c(-c3ccc(OCCN(C)C)cc3)cc2-c2ccncc2)ccc1Cl
inactive: growth inhibition [1] 33% | inhibition [2] 3% | inhibition [3] 1% | outcome [5] | outcome [6] | outcome [7] | outcome [8]
active: growth inhibition [4] 93%

OC1CCC(Nc2ccc3ncc(-c4ccc5ccccc5c4)n3n2)CC1 (stereo not given)
inactive: inhibition [3] 3% | outcome [5] | outcome [6] | outcome [7] | outcome [8]
active: growth inhibition [1] 94% | inhibition [2] 52% | growth inhibition [4] 95%

CCCCOc1c(CNCCCCCCNCc2ccc3ccccc3c2OCCCC)ccc2ccccc12
inactive: inhibition [3] 7% | outcome [5] | outcome [6] | outcome [7] | outcome [8]
active: growth inhibition [1] 89% | inhibition [2] 99% | growth inhibition [4] 96%

COc1ccc(C2C(C(=O)Nc3cc(OC)c(OC)c(OC)c3)c3cc(OC)c(OC)cc3C(=O)N2C)cc1 (stereo not given)
active: growth inhibition [1] 100% | growth inhibition [4] 98%
inactive: inhibition [2] 9% | inhibition [3] 2% | outcome [5] | outcome [6] | outcome [7] | outcome [8]

Oc1ccccc1CNCC12CC3CC(CC(C3)C1)C2
inactive: inhibition [2] -4% | inhibition [3] 5% | outcome [5] | outcome [6] | outcome [7] | outcome [8]
active: growth inhibition [1] 99% | growth inhibition [4] 98%

COc1ccc(NS(=O)(=O)c2cccc(C(=O)Nc3ccc(C(F)(F)F)cc3)c2)cc1N1CCN(CC(C)C)CC1
inactive: growth inhibition [1] 4% | inhibition [2] 5% | inhibition [3] 2% | outcome [5] | outcome [6] | outcome [7] | outcome [8]
active: growth inhibition [4] 94%

O=C(NC1CCCCCC1)[C@@H]1CCCN1C(=O)c1ccc(O)c(-c2ccc(Cl)c(Cl)c2)c1
active: growth inhibition [1] 98% | growth inhibition [4] 99%
inactive: inhibition [2] -2% | inhibition [3] -7% | outcome [5] | outcome [6] | outcome [7] | outcome [8]

COc1ccccc1-c1sccc1C(=O)NC1(c2cc(Cl)cc(Cl)c2)CCCC1
active: growth inhibition [1] 95% | growth inhibition [4] 88%
inactive: inhibition [2] -5% | inhibition [3] -3% | outcome [5] | outcome [6] | outcome [7] | outcome [8]

CCOCc1cn(CC(=O)c2ccc(-c3ccccc3)cc2)c(C)nc1=N
inactive: inhibition [2] 13% | inhibition [3] 5% | outcome [5] | outcome [6] | outcome [7] | outcome [8]
active: growth inhibition [1] 72% | growth inhibition [4] 93%

O=C(NCC1CCN(Cc2cccc(F)c2)C1)c1cc(-c2cccc(C(F)(F)F)c2)cs1 (stereo not given)
inactive: growth inhibition [1] 10% | inhibition [2] 31% | inhibition [3] -2% | outcome [5] | outcome [6] | outcome [7] | outcome [8]
active: growth inhibition [4] 96%

Cc1cc2nc(NC3=NC4(c5ccccn5)N=C(Nc5nc6cc(C)c(C)cc6[nH]5)NC4(c4ccccn4)N3)[nH]c2cc1C (stereo not given)
active: growth inhibition [1] 62% | growth inhibition [4] 87%
inactive: inhibition [2] 3% | inhibition [3] -2% | outcome [5] | outcome [6] | outcome [7] | outcome [8]

Cc1cccc2[nH]c(-c3ccc(-c4ccc(CNCc5ccc(S(C)(=O)=O)cc5)cc4)cc3)nc12
inactive: growth inhibition [1] 38% | inhibition [2] 19% | inhibition [3] -1% | outcome [5] | outcome [6] | outcome [7] | outcome [8]
active: growth inhibition [4] 93%

O=C(Nc1cccc(OC2CCN(Cc3ccccc3)CC2)c1)Nc1cccc([N+](=O)[O-])c1
active: growth inhibition [4] 101%
inactive: growth inhibition [1] 48% | inhibition [2] 10% | inhibition [3] 0% | outcome [5] | outcome [6] | outcome [7] | outcome [8]

O=C(NC1CC1)c1ccc(N2CCN(Cc3ccc(Cl)cc3)CC2)nc1
active: growth inhibition [1] 81% | growth inhibition [4] 84%
inactive: inhibition [2] 16% | inhibition [3] 3% | outcome [5] | outcome [6] | outcome [7] | outcome [8]

COc1ccccc1-c1csc(C(=O)NCC2CCN(Cc3ccc(C(C)C)cc3)C2)c1 (stereo not given)
active: growth inhibition [4] 81%
inactive: growth inhibition [1] 6% | inhibition [2] 24% | inhibition [3] 1% | outcome [5] | outcome [6] | outcome [7] | outcome [8]

CN(C)C(=O)c1ccc(CN(Cc2ccc(OC(C)(C)C)cc2)Cc2ccc3c(c2)OCCO3)cc1
active: growth inhibition [1] 96% | growth inhibition [4] 95%
inactive: inhibition [2] -5% | inhibition [3] 1% | outcome [5] | outcome [6] | outcome [7] | outcome [8]

COc1ccc(CNCc2ccccc2)cc1-c1ccc(S(=O)(=O)NCCN2CCCC2)c(C)c1
inactive: inhibition [2] 33% | inhibition [3] 3% | outcome [5] | outcome [6] | outcome [7] | outcome [8]
active: growth inhibition [1] 50% | growth inhibition [4] 99%

O=S(=O)(/C=C/c1ccccc1)N(Cc1ccc(-c2ccc(CNCCc3ccccc3)cc2)cc1)CC1CCCCN1 (stereo not given)
inactive: inhibition [3] -2% | outcome [5] | outcome [6] | outcome [7] | outcome [8]
active: growth inhibition [1] 96% | inhibition [2] 99% | growth inhibition [4] 100%

Oc1ccc(CCNc2nc(NCc3ccccc3-c3ccccc3)nc(N3CCCNCC3)n2)cc1
inactive: growth inhibition [1] 20% | inhibition [2] 26% | inhibition [3] -5% | outcome [5] | outcome [6] | outcome [7] | outcome [8]
active: growth inhibition [4] 95%

Oc1ccc(-c2ccccc2)cc1CN1CCCCCC1
inactive: inhibition [2] 6% | inhibition [3] 2% | outcome [5] | outcome [6] | outcome [7] | outcome [8]
active: growth inhibition [1] 85% | growth inhibition [4] 95%

CC1CN(Cc2cccc(F)c2)CCN1c1ccc(NC(=O)c2ccc(F)cc2)cc1 (stereo not given)
active: growth inhibition [1] 92% | growth inhibition [4] 96%
inactive: inhibition [2] -2% | inhibition [3] -2% | outcome [5] | outcome [6] | outcome [7] | outcome [8]

CC(C)CC(=O)Nc1cc(=O)[nH]c2nc(-c3ccccc3)nn12
inactive: inhibition [2] -6% | inhibition [3] -6% | outcome [5] | outcome [6] | outcome [7] | outcome [8]
active: growth inhibition [1] 85% | growth inhibition [4] 89%

CS(=O)(=O)CCNc1nccc(N2CCc3ncnc(Nc4ccc(OCc5cccc(F)c5)c(Cl)c4)c3C2)n1
inactive: inhibition [2] 8% | inhibition [3] -4% | outcome [5] | outcome [6] | outcome [7] | outcome [8]
active: growth inhibition [1] 100% | growth inhibition [4] 101%

Cc1cccc2c3c([nH]c12)C1(CCN(Cc2ccccc2)CC1)NC(C(=O)NCc1ccccc1)C3 (stereo not given)
inactive: growth inhibition [1] 8% | inhibition [2] -4% | inhibition [3] -2% | outcome [5] | outcome [6] | outcome [7] | outcome [8]
active: growth inhibition [4] 81%

O=C(Nc1ccc(Cn2ncc(N3CCCNCC3)c(Cl)c2=O)cc1)Nc1ccc(SC(F)(F)F)cc1
inactive: inhibition [2] 9% | inhibition [3] 4% | outcome [5] | outcome [6] | outcome [7] | outcome [8]
active: growth inhibition [1] 68% | growth inhibition [4] 93%

O=C(Nc1ccc(-c2ccccc2)cc1)Nc1cccc(Cn2ncc(N3CCNCC3)c(Cl)c2=O)c1
inactive: inhibition [2] 30% | inhibition [3] 5% | outcome [5] | outcome [6] | outcome [7] | outcome [8]
active: growth inhibition [1] 59% | growth inhibition [4] 100%

CCN(CC)CCCCOc1ccc2c(c1)C(=O)c1cc(OCCCCN(CC)CC)ccc1-2
inactive: growth inhibition [1] 44% | inhibition [2] 24% | inhibition [3] -6% | outcome [5] | outcome [6] | outcome [7] | outcome [8]
active: growth inhibition [4] 102%

CN1CCC(C(=O)N(Cc2ccc(-c3ccc(CNCCc4ccccc4)cn3)cc2)Cc2cccc(F)c2)CC1
active: growth inhibition [1] 80% | growth inhibition [4] 90%
inactive: inhibition [2] 30% | inhibition [3] -4% | outcome [5] | outcome [6] | outcome [7] | outcome [8]

Cc1cccc2[nH]c(-c3ccc(-c4ccc(CNCCc5ccncc5)cc4)cc3)nc12
inactive: inhibition [2] 34% | inhibition [3] 0% | outcome [5] | outcome [6] | outcome [7] | outcome [8]
active: growth inhibition [1] 98% | growth inhibition [4] 100%

COC1CCC(C(=O)Nc2ccc(-c3cccc(-c4nc5ccc(C(F)(F)F)cc5[nH]4)c3)cc2)CC1 (stereo not given)
active: inhibition [2] 69% | growth inhibition [4] 85%
inactive: growth inhibition [1] 48% | inhibition [3] -2% | outcome [5] | outcome [6] | outcome [7] | outcome [8]

CC1CCCCN1CCCNC(=O)c1cccc(-c2cc3cc(Cl)c(Cl)cc3[nH]2)c1 (stereo not given)
active: growth inhibition [4] 94%
inactive: growth inhibition [1] 7% | inhibition [2] 22% | inhibition [3] -2% | outcome [5] | outcome [6] | outcome [7] | outcome [8]

Cc1noc(NC(=O)c2sc3ccccc3c2O)c1C
inactive: inhibition [2] -12% | inhibition [3] 0% | outcome [5] | outcome [6] | outcome [7] | outcome [8]
active: growth inhibition [1] 50% | growth inhibition [4] 90%

COc1cc(C=CC(=O)N2CCN(Cc3cccc(C)c3)CC2)ccc1OCc1c(C)noc1C
active: growth inhibition [1] 95% | growth inhibition [4] 86%
inactive: inhibition [2] 8% | inhibition [3] -4% | outcome [5] | outcome [6] | outcome [7] | outcome [8]

CC(C)C(NC(=O)Cc1cccc2ccccc12)C(=O)Nc1cccc(C#N)c1 (stereo not given)
inactive: inhibition [2] -3% | inhibition [3] 0% | outcome [5] | outcome [6] | outcome [7] | outcome [8]
active: growth inhibition [1] 91% | growth inhibition [4] 92%

COc1ccc(C(=O)Nc2ccc(-c3nc4ccc(C)cc4[nH]3)cc2)cc1OC
active: inhibition [2] 70% | growth inhibition [4] 100%
inactive: growth inhibition [1] 38% | inhibition [3] 0% | outcome [5] | outcome [6] | outcome [7] | outcome [8]

Cc1cnc(NCC2CCCCC2)nc1N[C@@H](CC(C)C)C(=O)Nc1ccccc1
active: growth inhibition [1] 55% | growth inhibition [4] 96%
inactive: inhibition [2] 12% | inhibition [3] -2% | outcome [5] | outcome [6] | outcome [7] | outcome [8]

COc1cccc2c(NN=Cc3cccc([N+](=O)[O-])c3)ccnc12
inactive: growth inhibition [1] 47% | inhibition [2] 12% | inhibition [3] -7% | outcome [5] | outcome [6] | outcome [7] | outcome [8]
active: growth inhibition [4] 100%

c1cncc(CCNCc2ccc(-c3ccc(CNC4Cc5ccccc5C4)cc3)cc2)c1
active: growth inhibition [4] 92%
inactive: growth inhibition [1] 29% | inhibition [2] 32% | inhibition [3] 1% | outcome [5] | outcome [6] | outcome [7] | outcome [8]

Cc1ccc2c(c1)c(C1CCN(C(=O)c3ccc([N+](=O)[O-])o3)CC1)cn2C
inactive: inhibition [2] -6% | inhibition [3] -1% | outcome [5] | outcome [6] | outcome [7] | outcome [8]
active: growth inhibition [1] 76% | growth inhibition [4] 97%
